Measurements taken from PubChem BioAssay AID488969 (Vanderbilt High Throughput Screening Facility, 2010).
In all, about 110,000 compounds were measured (“z-score”: median about -0.1, highest 2% from about 2 on). This excerpt belongs to a sample that is enriched for the highest values. Calls of active or inactive are those of the source.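 The calls were made as follows: active = z-score in the third read window above 3 or below -3; inactive = the rest.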

target: Metabotropic glutamate receptor 8 (Rattus norvegicus) (UniProt P70579); test: rat mGluR8 modulators via GIRK flux, primary screen, cell-based, thallium flux, HTS (AID 488969); details: HEK293 rat mGluR8, GIRK (G protein-gated inwardly rectifying potassium channel) thallium flux, FluoZin2; at 10 µM; stronger effect = higher value; submaximal glutamate (EC20) added with thallium
Sequence (P70579 whole entry, looked up): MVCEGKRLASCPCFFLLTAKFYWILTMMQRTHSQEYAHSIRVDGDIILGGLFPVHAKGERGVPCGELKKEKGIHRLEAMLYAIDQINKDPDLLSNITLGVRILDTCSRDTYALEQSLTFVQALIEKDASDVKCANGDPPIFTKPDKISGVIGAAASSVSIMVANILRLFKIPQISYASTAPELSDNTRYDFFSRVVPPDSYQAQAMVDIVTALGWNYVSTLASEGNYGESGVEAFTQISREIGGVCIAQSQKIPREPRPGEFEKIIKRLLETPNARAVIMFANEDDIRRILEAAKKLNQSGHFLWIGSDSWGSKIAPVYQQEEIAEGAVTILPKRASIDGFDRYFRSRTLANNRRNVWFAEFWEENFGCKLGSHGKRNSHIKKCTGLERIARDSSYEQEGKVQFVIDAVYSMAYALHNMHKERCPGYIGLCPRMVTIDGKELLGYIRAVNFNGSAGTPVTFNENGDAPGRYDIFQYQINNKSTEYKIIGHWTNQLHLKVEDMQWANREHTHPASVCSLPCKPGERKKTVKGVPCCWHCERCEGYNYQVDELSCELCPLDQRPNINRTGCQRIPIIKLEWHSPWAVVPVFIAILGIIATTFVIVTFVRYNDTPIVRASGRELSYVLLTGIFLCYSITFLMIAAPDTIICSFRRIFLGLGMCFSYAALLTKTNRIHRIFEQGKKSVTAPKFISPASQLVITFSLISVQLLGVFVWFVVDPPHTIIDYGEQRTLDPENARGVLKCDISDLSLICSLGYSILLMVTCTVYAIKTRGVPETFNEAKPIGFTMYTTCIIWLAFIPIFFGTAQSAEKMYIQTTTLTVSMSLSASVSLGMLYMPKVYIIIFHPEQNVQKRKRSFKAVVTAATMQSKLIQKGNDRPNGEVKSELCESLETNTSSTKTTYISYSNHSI

Row | SMILES | z-score
1 | Cc1ccc(-n2[nH]c(C)c(/C=N/n3c(C)nc4ccccc4c3=O)c2=O)cc1 | 0.177
2 | Cc1ccccc1Cn1c(CN2CCc3ccccc3C2)nc2c1c(=O)n(C)c(=O)n2C | -0.399
3 | COc1ccc2oc(C(=O)C3CC3)c(N)c2c1 | 1.19
4 | O=C(Nc1nnc(-c2ccc(Cl)cc2)o1)C1=COCCO1 | 2.01
5 | Cc1ccc2c(c1)nc(NCCO)n2C | -0.14
6 | Cc1ccc(CN(Cc2ccc(C)o2)C(=S)NCC(=O)O)cc1 | -0.00212
7 | Fc1ccc(NC(=S)N2CCCc3ccccc32)cc1 | -0.143
8 | O=C(CSc1nnc2n1CCCN2C(=S)Nc1ccc(Cl)cc1)c1ccccc1 | -0.14
9 | COc1ccccc1C(=O)NCc1ccccc1 | -0.524
10 | COc1ccc(NC(=O)CSc2ccc(-c3ccccn3)nn2)cc1OC | -0.397
11 | Cc1nc(-c2ccccc2)sc1C(=O)CSc1ccc(Br)cc1 | -0.108
12 | CCOC(=O)C(CC)n1cnc2c(nnn2-c2ccc(OC)cc2)c1=O (stereo not drawn) | 4.43 (active)
13 | COC(=O)c1sccc1NC(=S)N1CCN(c2ccccc2)CC1 | -0.397
14 | Cc1ccc(C2(CC(=O)N3CCCC3)CCOC(C(C)C)C2)cc1 (stereo not drawn) | -0.0604
15 | Cc1sc2nc(C(C)C)nc(SCC(=O)N3c4ccccc4CC3C)c2c1C (stereo not drawn) | 10.2 (active)
16 | O=C(Nc1ccccc1)C(=O)Nc1ccccn1 | -0.125
17 | C/C=C/C=N/Nc1nc(-c2ccc([N+](=O)[O-])cc2)cs1 | -0.273
18 | CCN(CC)CCNC(=O)c1ccc2c(=O)n(C3CCCC3)c(=S)[nH]c2c1 | 0.125
19 | O=C(CCSc1ccccc1)N1CCN(C(=O)c2ccco2)CC1 | -0.515
20 | CCCCN(CC)CCNC(=O)c1cc2c(=O)n(C)c3ccccc3c2n1C | 2.85
21 | CCOc1cc2[nH]c(=S)n(C(C)C)c(=O)c2cc1OCC | 9.84 (active)
22 | Cc1cc(N/C=C\c2nnnn2-c2ccccc2)no1 | -0.374

Row | SMILES | z-score
23 | Cc1ccc(C)c(NC(=S)NNC(=O)c2csc3c2CCCC3)c1 | 7.26 (active)
24 | Cn1c(C(=O)NCCN2CCOCC2)cc2c(=O)n(C)c3ccccc3c21 | -2.82
25 | CCOc1ccc(C(=O)CN2CCN(S(=O)(=O)c3ccc(OC)cc3)CC2)cc1 | -0.414
26 | CCC(=O)Nc1nnc(SCCOC)s1 | 0.214
27 | CCOc1ccc(-c2nnc(-c3cccnc3)o2)cc1OCC | 0.0661
28 | CCOC(=O)CCc1c(C)c2ccc(OCC(=O)N(CC)CC)c(C)c2oc1=O | -0.0102
29 | Cc1c(NC(=O)C(C)OC(=O)c2cccs2)c(=O)n(-c2ccccc2)n1C (stereo not drawn) | 0.0558
30 | COC(=O)c1ccccc1NC(=S)NC(NC(=O)COc1ccccc1)C(Cl)(Cl)Cl (stereo not drawn) | -0.203
31 | COCCNc1ncnc2c1cnn2-c1ccc(Cl)cc1 | 0.0016
32 | COc1ccc(C(=O)NCc2ccccc2)cc1Br | -0.234
33 | Cc1cc(/C=C2/NC(=O)NC2=O)c(C)n1-c1ccccn1 | -0.389
34 | CN(C)c1cccc(C(=O)OCC(=O)NCC2CCCO2)c1 (stereo not drawn) | -0.266
35 | CCCCc1ccc(NC(=S)Nc2cccnc2)cc1 | 2.66
36 | Cc1ccc(-n2c(SCC(=O)Nc3cccc(S(=O)(=O)NC4=NCCCCC4)c3)nc3ccccc3c2=O)cc1 | -0.48
37 | CC(C)c1nc2ccccn2c1NC1CCCCC1 | 0.45
38 | N#Cc1c(NC(=S)NC(=O)c2ccccc2)sc2c1CCCC2 | 0.0146
39 | CC1(C)C2CC=C(/C=N/NC(=O)c3ccc(O)cc3)C1C2 (stereo not drawn) | -0.0642
40 | CC(C)CCn1cnc2c(NCc3ccccc3)ncnc21 | 2.07
41 | C/C=C/Cn1c(Br)nc2c1c(=O)n(C)c(=O)n2C | 1.47
42 | O=C(CCNc1ccccc1)c1cccc([N+](=O)[O-])c1 | -0.134
43 | COc1cc(/C=N/NC(=O)COc2c(C)cc([N+](=O)[O-])cc2C)ccc1OC(=O)c1ccccc1 | -0.81
44 | CCOc1nc(C)ccc1-c1noc(-c2ccncc2)n1 | 0.775

Row | SMILES | z-score
45 | Cc1ccccc1OCC(=O)NC1=NCCS1 | 0.0476
46 | Cc1cc(C)n(CC(O)CN(c2ccccc2)S(=O)(=O)c2ccccc2)n1 (stereo not drawn) | -0.261
47 | CCCNC(=O)Cn1cnc2sc(C(=O)N3CCCC(C(=O)OCC)C3)c(C)c2c1=O (stereo not drawn) | -1.05
48 | Cc1onc(-c2ccccc2Cl)c1C(=O)N1CCc2ccccc2C1 | -0.95
49 | Cc1ccnc(NC(=S)NC(=O)c2ccco2)c1 | 2
50 | COc1cccc(NC(=O)COC(=O)c2c3c(nc4ccccc24)CCC(C)C3)c1 (stereo not drawn) | -0.604
51 | COc1cc(CNc2ccc(N3CCCC3)cc2)ccc1OCc1ccccc1 | 3.82 (active)
52 | O=C1c2ccccc2C(=O)N1Nc1ccccc1 | 4.88 (active)
53 | CCOC(=O)C1CCCN(C(=O)c2cc(-c3ccc(C)cc3)on2)C1 (stereo not drawn) | -0.235
54 | CCOC(=O)Cc1csc(NC(=S)NC(=O)c2ccccc2)n1 | 10.6 (active)
55 | COc1ccc(N(C)S(=O)(=O)c2c(C)[nH]c(=O)[nH]c2=O)cc1 | 0.02
56 | CCN(CC)S(=O)(=O)c1csc(C(=O)NCc2ccccc2)c1 | 2.45
57 | COc1ccc(OC)c(NC(=O)C2CCN(Cc3cnn(-c4ccccc4)c3-n3cccc3)CC2)c1 | -0.109
58 | CC(C(=O)Nc1ccc(Cl)cc1)c1ncc(C(F)(F)F)cc1Cl (stereo not drawn) | -0.108
59 | CC(CN(C)Cc1ccccc1)OC(=O)c1ccccc1F (stereo not drawn) | 0.00558
60 | CCOc1ccc(C(C)=O)cc1N1C(=O)C2C3C=CC(O3)C2C1=O (stereo not drawn) | -0.01
61 | Cn1c(=O)c(NC(=O)c2ccccc2)c2n(c1=S)CCCCC2 | -0.181
62 | Cc1cc(C)n2nc(SCc3cc(=O)n4ccccc4n3)nc2n1 | -0.0377
63 | O=C(NC(=S)Nc1cc(C(F)(F)F)ccc1Cl)c1ccccc1 | 1.04
64 | CCOc1ccc(NC(=O)c2cc3cc4ccc(OC)cc4nc3o2)cc1 | 0.334
65 | O=C(CSc1nc(C2CC2)nc2ccccc12)N1CCc2ccccc2C1 | -0.769
66 | CC(C)c1cc(-c2n[nH]c(=S)n2Cc2ccccc2)cs1 | 1.35

Row | SMILES | z-score
67 | Cc1cc(=O)oc2cc(OCC(=O)Nc3nnc(CC(C)C)s3)ccc12 | -0.0633
68 | Nc1nc(-c2cccnc2)nn1C(=O)c1ccco1 | 0.31
69 | CC(Sc1ccccc1)C(=O)Nc1ccc(S(=O)(=O)N2CCOCC2)cc1 (stereo not drawn) | 0.0953
70 | Cc1csc(NC(=O)CSc2nnc(CCNC(=O)c3ccc(Cl)c(Cl)c3)n2C)n1 | -0.837
71 | c1cn(CC2(Cn3ccnc3)COC2)cn1 | 3.15 (active)
72 | COc1ccc(/C=N/Nc2snc(SC)c2C#N)cc1OC | 0.407
73 | Cc1nn(-c2ccccc2)c2c1C1(C(=O)N(C)c3ccccc31)C(C#N)=C(N)O2 (stereo not drawn) | -0.0421
74 | O=C(CCC(=O)c1cccs1)Nc1ccc(F)c(F)c1F | 0.32
75 | COCCCNC(=O)c1ccc(N2CCCC2)c(NS(=O)(=O)c2ccc(C)cc2)c1 | 0.547
76 | CCCn1c(NC(=S)Nc2ccccc2)nc2ccccc21 | 2.89
77 | COc1ccc(CN2C(=O)c3ccccc3C(/C=N\OCc3ccc(C)cc3)C2=O)cc1 (stereo not drawn) | 2.42
78 | Cc1c(N=C2SCC(=O)N2/N=C/c2ccccc2Cl)c(=O)n(-c2ccccc2)n1C | 0.339
79 | Cc1cccc(Nc2nc(NCc3ccco3)c3ccccc3n2)c1 | 0.729
80 | COC(=O)c1sccc1NC(=O)CSc1ccccc1NS(=O)(=O)c1cc(Cl)ccc1Cl | 8.63 (active)
81 | CCOC(=O)c1cnc2ccc(OCC)cc2c1N1CCN(c2ccccc2OC)CC1 | -0.8
82 | CC(C)(C)c1ccc(C(=O)NC(=S)Nc2nc3c(s2)CCCC3)cc1 | 1.95
83 | CCCn1nc([N+](=O)[O-])c(C(C#N)c2nc3ccccc3s2)c(Cl)c1=O (stereo not drawn) | -2.49
84 | CC1CCc2sc(C(=O)N/N=C/C3CCCCC3)cc2C1 (stereo not drawn) | -0.764
85 | CC1CC(C)(C)Nc2ccc(OC(=O)c3ccco3)cc21 (stereo not drawn) | 2.2
86 | Cc1cccc(C(C)(C)C)c1OCCOCCN1CCCC1 | 0.391
87 | O=S(=O)(/N=C(/Nc1ccc(F)c(F)c1F)c1ccccc1)c1ccccc1 | -0.125
88 | O=C(NC(=S)Nc1ccccc1N1CCOCC1)c1cccs1 | 4.28 (active)

Row | SMILES | z-score
89 | COC(=O)Nc1nnc(Cc2ccccc2)s1 | -0.412
90 | COc1ccc(C(=O)CSc2ccc(-c3ccco3)nn2)cc1 | 0.654
91 | CCOC(=O)C1=C(O)/C(=C\c2cccc(OC)c2)N=C1C | -0.194
92 | FC(F)(F)c1cccc(NC(=S)NCc2ccccn2)c1 | 0.164
93 | COCCCNC(=O)c1cccc(NC(=O)c2ccccc2)c1 | -0.13
94 | O=C(N/N=C/c1ccc2cccc(OCc3ccccc3)c2n1)c1ccc(Br)cc1 | 3.65 (active)
95 | Cc1cc(NCCCN(C)C)n2nc(-c3cccs3)cc2n1 | -0.0105
96 | CC1CC(Nc2cccc(O)c2)=CC(=O)O1 (stereo not drawn) | -0.0768
97 | Cn1c(=O)cc(OCCCC(=O)NCc2ccc3c(c2)OCO3)c2ccccc21 | 8.84 (active)
98 | O=C(O)c1ccccc1SC1CC(=O)N(C2CCCCC2)C1=O (stereo not drawn) | -0.0935
99 | Cc1ccc(/C(O)=C2/C(=O)C(=O)N(CCN3CCOCC3)C2c2cccs2)cc1 (stereo not drawn) | -0.157
100 | COc1ccc(C2C(C(=O)c3ccco3)=C(O)C(=O)N2CCOCCO)cc1OC (stereo not drawn) | -0.0423
101 | Cc1c(/C=N/NC(N)=O)c2ccccn2c1C(=O)c1ccc(F)cc1 | -0.327
102 | CNC(=S)N=Nc1c(O)[nH]c2ccc(C(C)C)cc12 | 5.56 (active)
103 | CCOC(=O)CN1C(c2ccccc2O)Nc2ccc(Br)cc2C1c1ccccc1 (stereo not drawn) | -0.45
104 | CCN1C(=O)c2ccc(C(=O)NCc3ccccc3)cc2C1=O | -0.278
105 | O=[N+]([O-])c1ccc(N2CCN(S(=O)(=O)c3ccccc3[N+](=O)[O-])CC2)cc1N1CCc2ccccc2C1 | -0.00158
106 | c1ccc(CNc2nc(-c3cccs3)nc3ccccc23)cc1 | 0.32
107 | CC(C)NC(=O)/C(=N\O)c1ccccc1 | 0.0549
108 | Cc1cc(C)n(-c2nc(NCC3CCCO3)c3c4c(sc3n2)COC(C)(C)C4)n1 (stereo not drawn) | -2
